Bioassay records from PubChem BioAssay.
Many of the other results were omitted from the sample, so hits are more common in it than they were.
Hedgehog inh = blocks Sonic Hedgehog signaling | Shh-LIGHT2 Gli-luciferase reporter, 30 h | 22,000 compounds, 2.1% hits | AID 2313 | inhibition, % (concentration not given with the values);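 active means mean inhibition across valid replicates above about 65%, limit read from the data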;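 further: pathway switched on by Shh-conditioned medium diluted 1 in 25 in low serum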
BJeLR viab HTS = lowers viability of BJeLR cells; 30,000 compounds, 0.64% hits; viability loss activity score, % (concentration not given with the values); BJeLR fibroblasts viability, CellTiterGlo ATP luminescence, 48 h; HRASV12, hTERT and SV40 LT/ST transformed; in the data active means viability loss activity score above about 50%;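 further: higher score means fewer live cells and less ATP luminescence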
The depositor's hits bear a star; . = no result given.

SMILES	Hedgehog inh	BJeLR viab HTS
c1ccc2[nH]c(-c3nc4ccccc4s3)nc2c1	21	101*
COc1ccccc1C1CCN(S(=O)(=O)c2ccc(-c3csc(C)n3)s2)CC1	.	5
COC(CNC(=O)CN1C(=O)/C(=C\c2ccc(Cl)cc2)Oc2ccc(C(C)(C)C)cc21)OC	.	-1
CN1C(=O)c2ccccc2NC(=O)[C@]12O[C@@H]2c1cccc(O)c1	-15	-7
CC1=CC2OC3[C@H](O)C[C@](C)([C@@]2(CO)CC1=O)[C@]31CO1 (stereo not given in full)	95*	37
O=C(NCc1cccnc1)/C(=C\c1ccc(Br)cc1)S(=O)(=O)c1ccccc1	.	7
C[C@@H]1CN([C@H](C)CO)C(=O)Cc2cc(NC(=O)C3CCCCC3)ccc2O[C@@H]1CN(C)Cc1ccc(Oc2ccccc2)cc1	70*	.
COc1ccc(OC)c(NC(=S)NCc2ccc3[nH]c(C)cc3c2)c1	.	0
C=C1C(=O)O[C@H]2CC(C)C3CC[C@@]4(C)O[C@@]34CC12 (stereo not given in full)	-16	.
CCN(CC)c1ccc(NC(=O)C2c3ccccc3Oc3ccccc32)cc1	.	-2
CCSc1nccc(-c2ccc3c(c2)CCC(C)(C)O3)n1	78*	2
CC(O)(C#Cc1ccccc1)c1ccc(N2CCCCC2)c(F)c1 (stereo not given)	.	-9
COc1ccc(NC(=O)Nc2ccc3c(c2)C(=O)N([C@H](C)CO)C[C@H](C)[C@H](CN(C)Cc2ccc4c(c2)OCO4)OCCCC[C@@H](C)O3)cc1	72*	.
COc1c(O)c2c(=O)cc(OC)c3c4c(OC)cc(=O)c5c(O)c(OC)c(C[C@@H](C)OC(=O)c6ccccc6)c(c(c1C[C@@H](C)OC(=O)Oc1ccc(O)cc1)c23)c54	72*	-7
CC(C)NC(=O)Nc1ccc2c(c1)CC(=O)N([C@H](C)CO)C[C@H](C)[C@H](CN(C)C(=O)Nc1ccc(F)cc1)O2	77*	.
C[C@H](CO)N1C[C@H](C)[C@H](CN(C)C(=O)Nc2cccc3ccccc23)Oc2c(NC(=O)c3ccc(-c4nccs4)cc3)cccc2C1=O	-25	5
C=CCN(C(=O)c1cc2c(-c3ccc(OC)c(OC)c3)nn(C)c2s1)c1ccccc1	.	-8
COc1ccc(S(=O)(=O)Nc2ccc3c(c2)C(=O)N([C@H](C)CO)C[C@H](C)[C@H](CN(C)Cc2ccccc2)OCCCC[C@@H](C)O3)cc1	0	.
Cc1cc(C(=O)Nc2cccc3c2O[C@@H](CN(C)Cc2ccc(Oc4ccccc4)cc2)[C@H](C)CN([C@H](C)CO)C3=O)n(C)n1	69*	3
CCOc1ccc(-n2c(C)nc3cc(C(=O)NCc4ccccc4Cl)ccc32)cc1	.	-7
CC(C)c1cc(NC(C)c2ccccc2)n2c(nc3ccccc32)c1C#N (stereo not given)	.	-4
CC(=O)OC[C@]12CCC(C)=CC1O[C@@H]1[C@H](O)[C@@H](O[C@H]3O[C@H](CO)[C@@H](O)[C@H](O)[C@H]3O)[C@@]2(C)C12CO2 (stereo not given in full)	50	.
O=C1c2c(O)cc(O)cc2O[C@@H](c2ccc(O)cc2)[C@H]1[C@@H]1C(=O)c2c(O)cc(O)cc2O[C@H]1c1ccc(O)cc1	72*	6
Cc1ccc(S(=O)(=O)N(C)C[C@H]2Oc3c(NC(=O)Nc4ccc5c(c4)OCO5)cccc3C(=O)N([C@H](C)CO)C[C@H]2C)cc1	-1	-9
Cc1nc(-c2cc(C#N)c(SCCNS(=O)(=O)c3ccc(C(C)(C)C)cc3)nc2C)cs1	90*	-4
SMILES	Hedgehog inh	BJeLR viab HTS
Cc1ccc(S(=O)(=O)N(C)C[C@@H]2Oc3c(NC(=O)Nc4ccc(C(F)(F)F)cc4)cccc3C(=O)N([C@@H](C)CO)C[C@@H]2C)cc1	93*	0
COc1cc2c(C(=O)Nc3ccc(F)cc3)cn(CC(C)C)c(=O)c2cc1OC	.	-7
CCOc1ccc(C(=O)NCC(=O)n2nc(C)cc2C)cc1	.	1
CCOC(=O)c1ccc(N2C(=O)C(Oc3ccccc3)C2c2ccc(OCC)cc2)cc1 (stereo not given)	.	4
Cn1c(-c2ccc(Cl)cc2)cs/c1=N\C(=S)NCCc1ccccc1	91*	3
CCNc1nc(N2CCOCC2)nc(N2CCC(Cc3ccccc3)CC2)n1	.	0
c1ccc2c3c([nH]c2c1)[C@H]1C2CCC([C@@H]4CCCN[C@H]24)N1CC3 (stereo not given in full)	8	-4
O=C(Nc1ccc(F)c(F)c1)c1cc(S(=O)(=O)NCc2ccc(F)cc2)ccc1F	.	3
COc1ccc(NC(=O)Nc2cccc3c2O[C@@H](CN(C)S(=O)(=O)c2ccc(Cl)cc2)[C@@H](C)CN([C@@H](C)CO)C3=O)cc1	101*	-2
CSC(=NCc1sccc1COc1ccc(Cl)cc1)NC#N	.	18
Cc1ccc2[nH]c(=O)c3cc(C(=O)NCC4COc5ccccc5O4)sc3c2c1 (stereo not given)	.	2
O=C(O)c1[nH]n(-c2ccccc2)c(=O)c1/C=C1\C=Nc2ccccc21	.	-1
CC(C)(C)[C@]1(O)CCN2C[C@H]3c4ccccc4CCc4cccc(c43)[C@@H]2C1	78*	6
CSc1cccc(NC(=S)Nc2cccc(SC)c2)c1	.	-8
O=C1C(C=NCCc2c[nH]c3ccccc23)=C(O)c2ccccc21	.	-15
O=C(C[n+]1ccccc1)c1cc2ccccc2oc1=O	-15	4
CCC1CCCCN1C(=O)Cn1c(=O)n(Cc2ccccc2Cl)c(=O)c2cc(OC)c(OC)cc21 (stereo not given)	.	1
C[C@@H]1CN([C@@H](C)CO)C(=O)c2cccc(NC(=O)Nc3ccccc3)c2O[C@H]1CN(C)Cc1ccc(C(F)(F)F)cc1	74*	8
O=C(Nc1ccc(-c2nc3ccccc3[nH]2)cc1)c1ccc(-c2ccccc2)cc1	.	2
Cc1cc(C(=O)Nc2cccc3c2O[C@@H](CN(C)Cc2ccc(Oc4ccccc4)cc2)[C@@H](C)CN([C@@H](C)CO)C3=O)n(C)n1	-9	-1
CCc1cc(C(c2ccc(Cl)cc2)N2CCN(CCO)CC2)c(NC(=O)c2ccccc2)s1 (stereo not given)	81*	10
